In assay [1] the target is Protein kinase C gamma type (Homo sapiens) (UniProt P05129). The settings on record: at 1 µM.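 Note: each value is an averaged percent inhibition of the enzyme.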
The target of assay [2] is T1, Protein kinase C iota type (Homo sapiens) (UniProt P41743).
T1 sequence (whole entry): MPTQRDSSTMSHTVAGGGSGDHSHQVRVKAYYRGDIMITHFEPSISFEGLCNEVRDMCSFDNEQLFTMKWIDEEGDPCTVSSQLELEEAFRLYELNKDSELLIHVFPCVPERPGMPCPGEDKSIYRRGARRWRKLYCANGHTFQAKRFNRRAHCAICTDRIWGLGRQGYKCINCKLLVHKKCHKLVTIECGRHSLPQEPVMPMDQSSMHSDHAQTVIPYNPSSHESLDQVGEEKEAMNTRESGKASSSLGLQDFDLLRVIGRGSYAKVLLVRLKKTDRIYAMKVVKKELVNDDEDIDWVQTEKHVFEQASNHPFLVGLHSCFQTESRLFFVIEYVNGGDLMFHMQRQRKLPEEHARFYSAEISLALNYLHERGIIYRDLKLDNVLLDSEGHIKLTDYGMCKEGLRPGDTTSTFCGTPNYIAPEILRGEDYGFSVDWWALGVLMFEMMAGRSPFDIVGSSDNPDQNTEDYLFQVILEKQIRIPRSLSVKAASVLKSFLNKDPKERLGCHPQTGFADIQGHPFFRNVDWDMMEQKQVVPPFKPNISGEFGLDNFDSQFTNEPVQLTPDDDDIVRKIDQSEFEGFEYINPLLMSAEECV
The settings on record: at 0.1 µM.

Assay [3] addresses T1, Protein kinase C iota type (Homo sapiens). The following applies: at 1 µM.
Assay [4] deals with Protein kinase C theta type (Homo sapiens) (UniProt Q04759). The following applies: at 0.1 µM.
Assay [5] shares this target. The settings on record: at 1 µM.
Assay [6] deals with Protein kinase C beta type (Homo sapiens) (UniProt P05771). The settings on record: at 0.1 µM.
Assay [7] has the same target. The settings on record: at 1 µM.
For assay [8], the target named is T2, Serine/threonine-protein kinase D1 (Homo sapiens) (UniProt Q15139).
T2 sequence (whole entry): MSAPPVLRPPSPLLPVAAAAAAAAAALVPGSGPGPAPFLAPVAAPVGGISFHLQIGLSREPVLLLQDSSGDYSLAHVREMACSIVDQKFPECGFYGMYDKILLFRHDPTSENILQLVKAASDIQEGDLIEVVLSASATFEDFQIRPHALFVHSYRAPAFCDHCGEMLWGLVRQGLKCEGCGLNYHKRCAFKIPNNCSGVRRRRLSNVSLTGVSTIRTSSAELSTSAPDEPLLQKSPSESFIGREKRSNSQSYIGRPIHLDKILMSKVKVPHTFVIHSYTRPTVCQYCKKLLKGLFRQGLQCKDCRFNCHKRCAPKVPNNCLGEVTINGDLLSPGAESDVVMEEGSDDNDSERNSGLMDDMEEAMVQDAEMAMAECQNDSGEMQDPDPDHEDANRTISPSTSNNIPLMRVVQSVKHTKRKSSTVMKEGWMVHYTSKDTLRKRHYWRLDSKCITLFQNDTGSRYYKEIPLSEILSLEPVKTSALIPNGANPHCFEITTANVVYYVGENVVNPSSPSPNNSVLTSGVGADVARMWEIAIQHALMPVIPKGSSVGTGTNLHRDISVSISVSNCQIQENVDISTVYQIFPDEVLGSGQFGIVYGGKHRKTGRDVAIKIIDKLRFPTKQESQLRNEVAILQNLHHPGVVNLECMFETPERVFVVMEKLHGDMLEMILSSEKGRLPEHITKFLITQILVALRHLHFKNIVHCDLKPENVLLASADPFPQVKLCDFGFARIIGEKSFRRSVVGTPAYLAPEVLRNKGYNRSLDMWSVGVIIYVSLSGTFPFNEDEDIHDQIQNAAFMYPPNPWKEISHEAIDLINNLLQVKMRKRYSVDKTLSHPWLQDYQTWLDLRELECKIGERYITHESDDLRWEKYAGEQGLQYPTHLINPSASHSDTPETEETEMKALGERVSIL
The following applies: at 0.1 µM.

The target of assay [9] is T2, Serine/threonine-protein kinase D1 (Homo sapiens). The following applies: at 1 µM.
The target in assay [10] is T3, Serine/threonine-protein kinase D2 (Homo sapiens) (UniProt Q9BZL6).
T3 sequence (whole entry): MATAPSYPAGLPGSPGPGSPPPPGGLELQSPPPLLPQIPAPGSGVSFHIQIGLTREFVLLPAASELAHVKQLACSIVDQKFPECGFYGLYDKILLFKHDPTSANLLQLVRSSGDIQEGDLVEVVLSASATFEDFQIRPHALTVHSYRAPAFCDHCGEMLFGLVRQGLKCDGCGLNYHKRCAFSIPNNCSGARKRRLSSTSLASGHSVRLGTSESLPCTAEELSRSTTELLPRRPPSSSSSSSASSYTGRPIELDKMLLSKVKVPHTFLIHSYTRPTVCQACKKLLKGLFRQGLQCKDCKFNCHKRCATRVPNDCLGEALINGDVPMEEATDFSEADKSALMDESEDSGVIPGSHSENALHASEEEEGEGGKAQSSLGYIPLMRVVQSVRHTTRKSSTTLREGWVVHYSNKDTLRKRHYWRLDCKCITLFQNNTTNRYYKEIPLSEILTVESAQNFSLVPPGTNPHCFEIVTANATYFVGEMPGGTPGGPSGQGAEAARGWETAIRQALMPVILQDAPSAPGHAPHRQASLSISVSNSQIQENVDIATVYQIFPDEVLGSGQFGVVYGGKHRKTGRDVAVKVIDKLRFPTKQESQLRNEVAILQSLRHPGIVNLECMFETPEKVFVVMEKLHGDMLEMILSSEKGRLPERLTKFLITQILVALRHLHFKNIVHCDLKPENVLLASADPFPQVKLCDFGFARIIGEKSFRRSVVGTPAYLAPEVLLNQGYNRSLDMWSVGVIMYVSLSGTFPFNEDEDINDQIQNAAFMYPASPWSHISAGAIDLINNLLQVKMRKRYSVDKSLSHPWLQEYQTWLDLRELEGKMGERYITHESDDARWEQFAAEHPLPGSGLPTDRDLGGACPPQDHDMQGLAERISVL
The following applies: at 0.1 µM.

The target of assay [11] is T3, Serine/threonine-protein kinase D2 (Homo sapiens). The settings on record: at 1 µM.
The target of assay [12] is T4, Serine/threonine-protein kinase D3 (Homo sapiens) (UniProt O94806).
T4 sequence (whole entry): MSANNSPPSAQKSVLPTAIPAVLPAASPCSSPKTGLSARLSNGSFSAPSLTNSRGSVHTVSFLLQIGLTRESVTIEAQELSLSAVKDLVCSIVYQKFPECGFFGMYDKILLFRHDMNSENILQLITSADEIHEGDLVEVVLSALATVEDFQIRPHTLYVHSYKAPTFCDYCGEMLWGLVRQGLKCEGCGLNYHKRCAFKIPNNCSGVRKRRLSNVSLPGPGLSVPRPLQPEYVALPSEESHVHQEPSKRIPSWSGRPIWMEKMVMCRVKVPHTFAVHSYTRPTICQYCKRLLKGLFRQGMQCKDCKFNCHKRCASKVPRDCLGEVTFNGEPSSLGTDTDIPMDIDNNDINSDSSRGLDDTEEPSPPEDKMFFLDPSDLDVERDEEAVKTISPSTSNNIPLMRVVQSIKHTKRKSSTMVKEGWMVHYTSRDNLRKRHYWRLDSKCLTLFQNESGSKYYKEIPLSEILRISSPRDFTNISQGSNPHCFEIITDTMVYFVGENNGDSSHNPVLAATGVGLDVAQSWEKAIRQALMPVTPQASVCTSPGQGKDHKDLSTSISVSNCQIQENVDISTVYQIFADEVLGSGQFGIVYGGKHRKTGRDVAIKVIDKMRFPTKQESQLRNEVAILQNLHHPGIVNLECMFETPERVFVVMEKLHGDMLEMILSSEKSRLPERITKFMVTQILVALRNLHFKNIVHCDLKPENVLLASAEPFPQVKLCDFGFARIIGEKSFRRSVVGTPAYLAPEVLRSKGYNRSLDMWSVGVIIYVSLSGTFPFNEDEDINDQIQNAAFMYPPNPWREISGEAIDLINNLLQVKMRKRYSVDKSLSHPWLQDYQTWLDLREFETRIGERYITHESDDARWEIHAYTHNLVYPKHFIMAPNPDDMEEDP
The settings on record: at 0.1 µM.

The target of assay [13] is T4, Serine/threonine-protein kinase D3 (Homo sapiens). The settings on record: at 1 µM.
The target of assay [14] is T5, cGMP-dependent protein kinase 1 (Homo sapiens) (UniProt Q13976).
T5 sequence (whole entry): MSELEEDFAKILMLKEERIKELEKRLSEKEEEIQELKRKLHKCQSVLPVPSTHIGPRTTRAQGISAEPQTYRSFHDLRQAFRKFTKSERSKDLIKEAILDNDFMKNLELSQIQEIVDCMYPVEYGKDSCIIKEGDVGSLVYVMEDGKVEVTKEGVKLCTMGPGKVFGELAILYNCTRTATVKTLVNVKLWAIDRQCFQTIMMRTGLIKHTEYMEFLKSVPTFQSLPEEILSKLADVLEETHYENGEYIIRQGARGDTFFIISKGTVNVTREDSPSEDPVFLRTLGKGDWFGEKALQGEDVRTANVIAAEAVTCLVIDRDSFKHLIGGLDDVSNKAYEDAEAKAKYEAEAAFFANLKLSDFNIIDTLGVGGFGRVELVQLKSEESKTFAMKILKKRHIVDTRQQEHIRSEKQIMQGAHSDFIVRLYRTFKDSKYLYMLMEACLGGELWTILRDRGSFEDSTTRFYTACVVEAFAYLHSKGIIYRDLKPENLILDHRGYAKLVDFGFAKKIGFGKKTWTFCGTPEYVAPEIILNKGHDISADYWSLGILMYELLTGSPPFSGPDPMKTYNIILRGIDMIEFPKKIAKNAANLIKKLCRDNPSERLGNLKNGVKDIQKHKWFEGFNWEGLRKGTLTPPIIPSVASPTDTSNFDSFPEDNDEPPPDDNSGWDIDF
The settings on record: at 0.1 µM.

In assay [15] the target is T5, cGMP-dependent protein kinase 1 (Homo sapiens). The settings on record: at 1 µM.
Assay [16] has as its target T6, cGMP-dependent protein kinase 2 (Homo sapiens) (UniProt Q13237).
T6 sequence (whole entry): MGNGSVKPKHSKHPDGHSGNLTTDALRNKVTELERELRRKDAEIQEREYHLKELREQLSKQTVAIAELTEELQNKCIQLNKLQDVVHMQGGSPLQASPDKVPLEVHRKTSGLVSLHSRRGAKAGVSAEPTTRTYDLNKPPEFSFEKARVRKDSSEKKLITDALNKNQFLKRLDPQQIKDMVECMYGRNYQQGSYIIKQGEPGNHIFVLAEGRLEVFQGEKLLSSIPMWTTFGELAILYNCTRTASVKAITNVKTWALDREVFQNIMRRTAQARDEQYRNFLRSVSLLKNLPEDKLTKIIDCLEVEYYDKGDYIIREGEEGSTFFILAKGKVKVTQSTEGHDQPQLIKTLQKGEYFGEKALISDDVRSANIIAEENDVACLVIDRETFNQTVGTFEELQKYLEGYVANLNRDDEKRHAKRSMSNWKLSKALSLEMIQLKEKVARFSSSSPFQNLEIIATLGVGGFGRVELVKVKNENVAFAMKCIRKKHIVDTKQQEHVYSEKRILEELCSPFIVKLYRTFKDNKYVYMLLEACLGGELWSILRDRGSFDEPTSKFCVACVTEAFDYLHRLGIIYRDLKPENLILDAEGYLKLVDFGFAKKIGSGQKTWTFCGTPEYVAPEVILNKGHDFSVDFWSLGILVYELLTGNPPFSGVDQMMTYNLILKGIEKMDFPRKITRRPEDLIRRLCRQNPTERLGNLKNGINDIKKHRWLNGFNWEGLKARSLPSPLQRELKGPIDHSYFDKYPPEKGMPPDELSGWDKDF
The settings on record: at 0.1 µM.

Assay [17] deals with T6, cGMP-dependent protein kinase 2 (Homo sapiens). The following applies: at 1 µM.
Assay [18] concerns the target T7, cAMP-dependent protein kinase catalytic subunit PRKX (Homo sapiens) (UniProt P51817).
T7 sequence (whole entry): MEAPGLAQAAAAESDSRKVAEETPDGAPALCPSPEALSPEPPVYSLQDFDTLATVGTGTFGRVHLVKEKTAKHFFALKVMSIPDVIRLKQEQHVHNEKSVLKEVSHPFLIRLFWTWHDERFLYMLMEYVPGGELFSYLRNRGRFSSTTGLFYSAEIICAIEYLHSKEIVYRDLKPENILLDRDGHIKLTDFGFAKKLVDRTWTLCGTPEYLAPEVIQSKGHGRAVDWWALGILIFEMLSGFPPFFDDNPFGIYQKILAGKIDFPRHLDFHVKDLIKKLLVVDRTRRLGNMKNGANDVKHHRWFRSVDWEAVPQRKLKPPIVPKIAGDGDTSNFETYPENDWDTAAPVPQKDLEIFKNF
The settings on record: at 0.1 µM.

Assay [19] addresses T7, cAMP-dependent protein kinase catalytic subunit PRKX (Homo sapiens). The following applies: at 1 µM.
Assay [20] addresses Rho-associated protein kinase 1 (Homo sapiens) (UniProt Q13464). The following applies: at 0.1 µM.

Protein kinase C beta type (Homo sapiens), sequence (P05771 2-671 limits assumed): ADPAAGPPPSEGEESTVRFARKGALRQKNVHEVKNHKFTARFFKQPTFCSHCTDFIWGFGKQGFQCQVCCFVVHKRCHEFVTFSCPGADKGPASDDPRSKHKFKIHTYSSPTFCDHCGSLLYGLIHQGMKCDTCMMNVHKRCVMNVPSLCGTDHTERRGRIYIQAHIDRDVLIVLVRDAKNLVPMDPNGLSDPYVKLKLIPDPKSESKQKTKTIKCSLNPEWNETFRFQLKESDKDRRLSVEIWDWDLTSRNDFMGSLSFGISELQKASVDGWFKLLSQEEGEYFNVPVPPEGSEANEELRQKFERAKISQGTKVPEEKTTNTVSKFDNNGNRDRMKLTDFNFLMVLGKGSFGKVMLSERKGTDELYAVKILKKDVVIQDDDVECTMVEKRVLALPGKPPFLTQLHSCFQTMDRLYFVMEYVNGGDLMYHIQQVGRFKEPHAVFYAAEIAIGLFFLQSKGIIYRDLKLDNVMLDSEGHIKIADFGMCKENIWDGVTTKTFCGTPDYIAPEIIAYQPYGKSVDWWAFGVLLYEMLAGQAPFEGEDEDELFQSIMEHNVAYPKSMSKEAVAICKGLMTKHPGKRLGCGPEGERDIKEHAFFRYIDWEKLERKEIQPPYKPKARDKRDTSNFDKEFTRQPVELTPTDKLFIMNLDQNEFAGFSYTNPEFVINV
Protein kinase C theta type (Homo sapiens), sequence (Q04759 whole entry, looked up): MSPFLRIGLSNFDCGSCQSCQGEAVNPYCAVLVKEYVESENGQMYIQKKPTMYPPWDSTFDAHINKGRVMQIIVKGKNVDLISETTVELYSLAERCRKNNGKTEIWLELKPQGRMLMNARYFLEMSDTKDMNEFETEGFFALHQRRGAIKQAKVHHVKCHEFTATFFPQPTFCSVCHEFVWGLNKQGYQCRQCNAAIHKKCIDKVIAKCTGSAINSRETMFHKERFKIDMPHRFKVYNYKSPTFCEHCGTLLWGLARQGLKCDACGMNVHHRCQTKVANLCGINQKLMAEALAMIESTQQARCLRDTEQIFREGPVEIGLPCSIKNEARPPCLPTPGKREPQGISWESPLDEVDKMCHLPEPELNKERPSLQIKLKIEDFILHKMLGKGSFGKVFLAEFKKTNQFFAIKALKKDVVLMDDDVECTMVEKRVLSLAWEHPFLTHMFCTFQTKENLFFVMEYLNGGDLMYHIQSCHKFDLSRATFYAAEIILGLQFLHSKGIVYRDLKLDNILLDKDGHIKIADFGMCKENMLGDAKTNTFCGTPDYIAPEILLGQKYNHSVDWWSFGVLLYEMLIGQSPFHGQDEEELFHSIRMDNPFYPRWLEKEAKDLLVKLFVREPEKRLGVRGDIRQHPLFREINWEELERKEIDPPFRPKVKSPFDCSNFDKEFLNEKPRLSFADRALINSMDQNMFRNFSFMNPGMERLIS
Rho-associated protein kinase 1 (Homo sapiens), sequence (Q13464 2-1354 limits assumed): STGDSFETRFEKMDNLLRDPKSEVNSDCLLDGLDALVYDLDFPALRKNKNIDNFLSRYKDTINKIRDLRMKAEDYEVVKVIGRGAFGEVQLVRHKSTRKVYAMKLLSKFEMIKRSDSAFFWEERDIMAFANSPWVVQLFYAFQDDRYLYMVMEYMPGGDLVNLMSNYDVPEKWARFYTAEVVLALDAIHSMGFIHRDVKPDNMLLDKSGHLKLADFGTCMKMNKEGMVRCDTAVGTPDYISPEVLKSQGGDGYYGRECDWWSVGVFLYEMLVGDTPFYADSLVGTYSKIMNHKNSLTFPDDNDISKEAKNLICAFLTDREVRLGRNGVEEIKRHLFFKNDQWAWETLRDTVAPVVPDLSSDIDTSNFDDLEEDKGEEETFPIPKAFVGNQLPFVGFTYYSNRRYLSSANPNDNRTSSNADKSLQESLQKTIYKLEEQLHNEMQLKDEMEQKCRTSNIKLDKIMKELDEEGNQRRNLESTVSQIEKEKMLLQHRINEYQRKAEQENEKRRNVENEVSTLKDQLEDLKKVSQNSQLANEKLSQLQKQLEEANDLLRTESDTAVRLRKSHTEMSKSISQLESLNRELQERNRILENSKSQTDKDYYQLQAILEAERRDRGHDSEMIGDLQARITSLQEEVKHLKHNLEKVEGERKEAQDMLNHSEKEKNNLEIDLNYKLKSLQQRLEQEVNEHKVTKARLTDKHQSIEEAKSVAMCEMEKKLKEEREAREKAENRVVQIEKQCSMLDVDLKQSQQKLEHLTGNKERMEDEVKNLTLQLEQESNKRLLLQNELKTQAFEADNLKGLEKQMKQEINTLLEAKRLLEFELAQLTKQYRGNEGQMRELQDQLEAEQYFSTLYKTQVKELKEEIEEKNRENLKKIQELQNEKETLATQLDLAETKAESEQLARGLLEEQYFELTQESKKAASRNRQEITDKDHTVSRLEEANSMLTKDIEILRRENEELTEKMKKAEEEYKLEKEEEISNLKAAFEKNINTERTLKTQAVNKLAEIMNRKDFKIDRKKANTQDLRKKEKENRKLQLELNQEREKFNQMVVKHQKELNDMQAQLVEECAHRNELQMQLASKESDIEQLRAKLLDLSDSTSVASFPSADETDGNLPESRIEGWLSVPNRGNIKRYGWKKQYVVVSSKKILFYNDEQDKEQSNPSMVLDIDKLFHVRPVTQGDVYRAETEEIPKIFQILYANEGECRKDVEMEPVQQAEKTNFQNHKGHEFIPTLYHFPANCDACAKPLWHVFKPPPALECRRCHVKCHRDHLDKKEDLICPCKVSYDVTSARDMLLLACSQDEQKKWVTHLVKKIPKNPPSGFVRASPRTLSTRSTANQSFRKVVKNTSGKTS

`COc1cccc(/C=N/Nc2ncnc3c2cnn3-c2cccc(OC)c2)c1`: the inhibition (in general, the change of the read-out against control, counted positive when it falls) in assay [1] was determined as 6.32%; in assay [2] it was 1.63%; in assay [3] it was 1.72%; in [4], 1.69%; in assay [5], 4%; in assay [6], 0.47%. The inhibition turned out to be 1.93% in [7]; 3.52% in assay [8]; 8.09% in assay [9]; 2.74% in assay [10]; 1.36% in [11]; 3.64% in assay [12]. Besides, the inhibition in [13] was determined as 2.93%; in [14], 3.82%; in assay [15] it was 4.05%; in [16] it was 1.19%; in [17], 3.17%; in [18], 0.44%. Besides, the inhibition in assay [19] was found to be 1.94%; in assay [20], 2.52%.

`FC(F)(F)c1cccc(Nc2nccc(-c3cnn4nc(-c5ccccc5)ccc34)n2)c1`: the inhibition is 1.78% in [1]; 0.68% in assay [2]; 0.06% in assay [3]; 1.79% in assay [4]; 2.39% in assay [5]; 1.28% in assay [6]. Further, the inhibition in [7] is 1.35%; in [8], 2.1%; in [9], 3.92%; in assay [10] it was 1.86%; in assay [11] it was 1.49%; in [12], 1.55%. Also, the inhibition in assay [13] is 2.61%; in [14], 1.17%; in assay [15], -0.32%; in assay [16], 1.44%; in [17], -1.07%; in [18], 1.18%. Moreover, the inhibition was 0.74% in assay [19] and 0.77% in assay [20].

Values taken from ChEMBL document CHEMBL1961873, “Compounds: GSK PKIS; Assays: Nanosyn kinase panel” (2012).
